Data taken from PubChem BioAssay (Tox21).
Inconclusive results are not listed. The source made the active and inactive calls. Unless noted, calls come from the whole dose curve; as a rule, active = well fitted curve in the direction sought with a large enough effect in the repeat runs; inconclusive = weak or mixed curves; inactive = no such curve, though single readings can be large; an effect the other way counts as inactive or inconclusive.

Assays:
[1] = qHTS assay to identify aromatase inhibitors - cell viability counter screen (AID 743084);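 note: cells stimulated with testosterone during compound exposure; nearly all actives have a fitted effect of over 55% in size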
[2] = target: Aryl hydrocarbon receptor (Homo sapiens) (UniProt P35869); assay: qHTS assay to identify small molecule that activate the aryl hydrocarbon receptor (AhR) signaling pathway (AID 743085); note: nearly all actives have a fitted effect of over 15% in size; note: potency is the fitted concentration of half-maximal effect;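 for activation: HG2L7.5c1 human HepG2 liver cells with stably integrated DRE-driven firefly reporter; series mostly up to about 70 µM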
Procedure, shortened: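 Cell line HG2L7.5c1 (human hepatoma, 20× DRE-luc). Plated, 5 h 37C, compound/DMSO added, 24 h 37C. CellTiter-Fluor 30 min 37C → fluorescence; then ONE-Glo 30 min RT → luminescence.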

[3] = qHTS assay to identify small molecule that activate the aryl hydrocarbon receptor (AhR) signaling pathway - cell viability counter screen (AID 743086);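 note: HepG2 liver cells carrying the AhR DRE luciferase reporter; series mostly up to about 70 µM; nearly all actives have a fitted effect of over 45% in size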
Procedure, shortened: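 HepG2-AhR-luc (HG2L7.5c1) cells, 4000/well, treated 24 h at 37 C with compound; viability measured as CellTiter-Fluor fluorescence after 30 min in the same wells as the luciferase read.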

[4] = target: Peroxisome proliferator-activated receptor gamma (Homo sapiens) (UniProt P37231); assay: qHTS assay to identify small molecule agonists of the peroxisome proliferator-activated receptor gamma (PPARg) signaling pathway (AID 743094; active = well fitted activation curve with a large enough effect in the signal ratio in the repeat runs, not every such curve was filed as active; the % refers to the signal ratio)
Procedure, shortened: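 Beta-lactamase FRET fluorescence was the read-out after a 1 h room-temperature substrate step, following 17 h compound treatment at 37C of HEK293H cells expressing a UAS-driven bla reporter responsive to PPARg.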

[5] = target: Peroxisome proliferator-activated receptor gamma (Homo sapiens) (UniProt P37231); assay: qHTS assay to identify small molecule antagonists of the peroxisome proliferator-activated receptor gamma (PPARg) signaling pathway (AID 743191; calls by dose curve; note: series mostly up to about 63 µM; nearly all actives have a fitted effect of over 30% in size)
Procedure, shortened: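 GeneBLAzer PPARg UAS-bla HEK293H cells, 5 h post-plating, exposed to compounds 17 h at 37C. LiveBLAzer B/G FRET substrate added for 1 h at room temperature; beta-lactamase reporter read by fluorescence intensity.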

[6] = qHTS assay to identify small molecule antagonists of the peroxisome proliferator-activated receptor gamma (PPARg) signaling pathway - cell viability counter screen (AID 743194); note: nearly all actives have a fitted effect of over 55% in size
Procedure, shortened: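 Cytotoxicity counter screen in PPARg-bla HEK293H cells, same wells as reporter assay. Compounds plus 50 nM rosiglitazone (final) for 17 h at 37 C, then viability read by CellTiter-Glo luminescence.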

[7] = qHTS assay for small molecule agonists of the antioxidant response element (ARE) signaling pathway (AID 743202; active = well fitted activation curve with a large enough effect in the signal ratio in the repeat runs, not every such curve was filed as active; the % refers to the signal ratio)
Procedure, shortened: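 Agonist mode reporter screen: HepG2 cells with ARE-controlled beta-lactamase are incubated with test compounds for 16 h at 37 C, and beta-lactamase activity is measured as fluorescence of cleaved B/G FRET substrate.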

[8] = qHTS assay for small molecule agonists of the antioxidant response element (ARE) signaling pathway - cell viability counter screen (AID 743203; calls by dose curve; note: nearly all actives have a fitted effect of over 55% in size)
Procedure, shortened: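 HepG2 cells carrying ARE-driven beta-lactamase; 2,000 cells/well; 5 hrs plating; compound pinned from DMSO; 16 hrs 37C/5% CO2; CellTiter-Glo added; 30 min RT; luminescence.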

[9] = qHTS assay for small molecule activators of the heat shock response signaling pathway - cell viability counter screen (AID 743209); note: nearly all actives have a fitted effect of over 50% in size
Procedure, shortened: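 Luminescence from CellTiter-Glo, added after the beta-lactamase FRET read, gave the viability signal. Cells were HSE-bla HeLa treated with DMSO-dissolved compounds for 5 h at 37 C following overnight plating.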

[10] = qHTS assay for small molecule activators of the heat shock response signaling pathway (AID 743210; active = well fitted activation curve with a large enough effect in the signal ratio in the repeat runs, with a control signal flat, not every such curve was filed as active; the % refers to the signal ratio;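 note: HeLa cells with beta-lactamase reporter driven by heat shock elements; series mostly up to about 63 µM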)
Procedure, shortened: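 Quantitative high-throughput format using an engineered HeLa line in which heat shock response elements drive beta-lactamase; after 5 h with compound, cells received a B/G FRET substrate and fluorescence was read.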

[11] = qHTS assay to identify small molecule agonists of the peroxisome proliferator-activated receptor delta (PPARd) signaling pathway - cell viability counter screen (AID 743211); note: nearly all actives have a fitted effect of over 55% in size
Procedure, shortened: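 HEK293H PPARd-bla, 3000 cells/well; 5 h preincubation 37C/5% CO2; cpd in DMSO, 17 h 37C; B/G FRET substrate 2 h RT; CellTiter-Glo 30 min RT, luminescence.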

[12] = target: Peroxisome proliferator-activated receptor delta (Homo sapiens) (UniProt Q03181); assay: qHTS assay to identify small molecule agonists of the peroxisome proliferator-activated receptor delta (PPARd) signaling pathway (AID 743212; calls by dose curve)
Procedure, shortened: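 Quantitative high-throughput agonist screen in a HEK293H beta-lactamase reporter line under UAS control. Compounds in DMSO, at 37 C. Fluorescence read after 2 h with FRET substrate at room temperature.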

[13] = qHTS assay to identify small molecule antagonists of the peroxisome proliferator-activated receptor delta (PPARd) signaling pathway - cell viability counter screen (AID 743213); note: nearly all actives have a fitted effect of over 50% in size
Procedure, shortened: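 Same-well viability: cells pre-incubated 5 h, dosed with compound plus 300 nM L165041, kept 17 h at 37 C, FRET substrate 2 h RT, then CellTiter-Glo 30 min RT and luminescence.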

[14] = target: Bile acid receptor (Homo sapiens) (UniProt Q96RI1); assay: qHTS assay to identify small molecule antagonists of the farnesoid-X-receptor (FXR) signaling pathway (AID 743217; active = well fitted inhibition curve with a large enough effect in the signal ratio in the repeat runs, not every such curve was filed as active; the % refers to the signal ratio)
Procedure, shortened: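 HEK 293T FXR-UAS-bla, 5000 cells/well; compound + CDCA 50 uM final; 16 h, 37 °C; B/G FRET substrate 2 h RT; fluorescence.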

[15] = qHTS assay to identify small molecule agonists of the farnesoid-X-receptor (FXR) signaling pathway - cell viability counter screen (AID 743218); note: nearly all actives have a fitted effect of over 45% in size
Procedure, shortened: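 HEK 293T FXR-bla cells; 5 h pre-incubation, 16 h compound exposure at 37 C; LiveBLAzer substrate 2 h RT, then CellTiter-Glo 30 min RT, luminescence.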

[16] = target: Bile acid receptor (Homo sapiens) (UniProt Q96RI1); assay: qHTS assay to identify small molecule agonists of the farnesoid-X-receptor (FXR) signaling pathway (AID 743220; active = well fitted activation curve with a large enough effect in the signal ratio in the repeat runs, not every such curve was filed as active; the % refers to the signal ratio)
Procedure, shortened: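 Beta-lactamase reporter under UAS control in GeneBLAzer FXR HEK 293T cells (5000/well) measured with LiveBLAzer FRET substrate after 2 h at room temperature. Compound exposure lasted 16 h at 37C.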

[17] = target: Vitamin D3 receptor (Homo sapiens) (UniProt P11473); assay: qHTS assay to identify small molecule antagonists of the vitamin D receptor (VDR) signaling pathway (AID 743223; active = well fitted inhibition curve with a large enough effect in the signal ratio in the repeat runs, not every such curve was filed as active; the % refers to the signal ratio)
Procedure, shortened: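 Antagonist mode uses 1alpha,25-dihydroxyvitamin D3 at 3 nM final as stimulus. VDR-bla cells receive compounds in DMSO, incubate 16 h at 37C, then a beta-lactamase FRET substrate for 2 h at room temperature before fluorescence measurement.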

[18] = target: Peroxisome proliferator-activated receptor delta (Homo sapiens) (UniProt Q03181); assay: qHTS assay to identify small molecule antagonists of the peroxisome proliferator-activated receptor delta (PPARd) signaling pathway (AID 743215; active = well fitted inhibition curve with a large enough effect in the signal ratio in the repeat runs, not every such curve was filed as active; the % refers to the signal ratio;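 note: cells stimulated with agonist L165041 at 300 nM final during compound exposure; series mostly up to about 62 µM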)
Procedure, shortened: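 Read-out is beta-lactamase FRET fluorescence, measured 2 h after substrate addition at room temperature. Beforehand, UAS-bla HEK293H cells carrying the PPARd reporter were exposed to compounds with L165041 at 300 nM final for 17 h at 37 C.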

[19] = qHTS assay to identify small molecule antagonists of the farnesoid-X-receptor (FXR) signaling pathway - cell viability counter screen (AID 743221; active = well fitted cell-killing curve with a large enough effect in the repeat runs, not every such curve was filed as active; note: nearly all actives have a fitted effect of over 50% in size)
Procedure, shortened: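 Luminescence from CellTiter-Glo measures cytotoxicity in GeneBLAzer FXR-UAS-bla HEK 293T cells. Cells were exposed to compounds with 50 uM chenodeoxycholic acid (final) for 16 h at 37 C, in wells also used for the reporter readout.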

[20] = target: Vitamin D3 receptor (Homo sapiens) (UniProt P11473); assay: qHTS assay to identify small molecule agonists of the vitamin D receptor (VDR) signaling pathway (AID 743222; calls by dose curve)
Procedure, shortened: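 VDR-bla cells, 2,000/well; 4 h preincubation 37C; cpd (DMSO) 16 h; LiveBLAzer B/G substrate 2 h RT; fluorescence intensity read.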

Measured: Potency

Peroxisome proliferator-activated receptor delta (Homo sapiens), sequence (Q03181 whole entry, looked up): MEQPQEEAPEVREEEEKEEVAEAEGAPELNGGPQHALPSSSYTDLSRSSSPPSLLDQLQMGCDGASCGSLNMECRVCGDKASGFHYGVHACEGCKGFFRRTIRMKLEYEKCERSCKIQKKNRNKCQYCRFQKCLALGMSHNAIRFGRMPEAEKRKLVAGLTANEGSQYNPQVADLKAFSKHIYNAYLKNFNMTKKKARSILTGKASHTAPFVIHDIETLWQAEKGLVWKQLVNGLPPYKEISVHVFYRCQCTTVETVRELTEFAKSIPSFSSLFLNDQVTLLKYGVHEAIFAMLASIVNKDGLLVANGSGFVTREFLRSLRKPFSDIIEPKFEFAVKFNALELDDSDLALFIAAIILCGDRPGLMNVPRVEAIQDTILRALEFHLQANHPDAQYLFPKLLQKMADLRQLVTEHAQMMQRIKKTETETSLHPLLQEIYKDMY
Bile acid receptor (Homo sapiens), sequence (Q96RI1 whole entry, looked up): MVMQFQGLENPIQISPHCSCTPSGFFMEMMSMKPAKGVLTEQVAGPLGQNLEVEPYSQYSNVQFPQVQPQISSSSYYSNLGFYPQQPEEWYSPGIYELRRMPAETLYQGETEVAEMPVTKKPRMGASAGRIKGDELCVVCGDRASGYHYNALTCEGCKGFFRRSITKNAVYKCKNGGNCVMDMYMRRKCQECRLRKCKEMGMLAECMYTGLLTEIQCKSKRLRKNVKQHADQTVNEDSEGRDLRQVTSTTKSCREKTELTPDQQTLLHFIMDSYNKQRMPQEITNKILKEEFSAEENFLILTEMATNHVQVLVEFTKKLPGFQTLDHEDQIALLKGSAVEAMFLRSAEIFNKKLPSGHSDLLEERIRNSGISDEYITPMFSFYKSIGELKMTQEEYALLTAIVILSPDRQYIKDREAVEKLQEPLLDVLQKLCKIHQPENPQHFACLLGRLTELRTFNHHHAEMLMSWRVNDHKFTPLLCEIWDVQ
Vitamin D3 receptor (Homo sapiens), sequence (P11473 whole entry, looked up): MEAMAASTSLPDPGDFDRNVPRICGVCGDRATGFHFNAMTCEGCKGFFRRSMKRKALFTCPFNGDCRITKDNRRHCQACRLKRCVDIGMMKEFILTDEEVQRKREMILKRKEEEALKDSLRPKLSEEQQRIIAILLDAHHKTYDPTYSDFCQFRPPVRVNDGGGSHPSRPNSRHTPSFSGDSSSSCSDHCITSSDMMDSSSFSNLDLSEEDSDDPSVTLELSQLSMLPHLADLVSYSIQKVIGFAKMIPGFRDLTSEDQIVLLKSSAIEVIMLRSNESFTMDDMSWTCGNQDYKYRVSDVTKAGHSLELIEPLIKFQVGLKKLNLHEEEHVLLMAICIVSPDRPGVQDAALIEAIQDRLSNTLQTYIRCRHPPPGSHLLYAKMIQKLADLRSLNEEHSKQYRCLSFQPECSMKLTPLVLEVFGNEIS
Peroxisome proliferator-activated receptor gamma (Homo sapiens), sequence (P37231 whole entry, looked up): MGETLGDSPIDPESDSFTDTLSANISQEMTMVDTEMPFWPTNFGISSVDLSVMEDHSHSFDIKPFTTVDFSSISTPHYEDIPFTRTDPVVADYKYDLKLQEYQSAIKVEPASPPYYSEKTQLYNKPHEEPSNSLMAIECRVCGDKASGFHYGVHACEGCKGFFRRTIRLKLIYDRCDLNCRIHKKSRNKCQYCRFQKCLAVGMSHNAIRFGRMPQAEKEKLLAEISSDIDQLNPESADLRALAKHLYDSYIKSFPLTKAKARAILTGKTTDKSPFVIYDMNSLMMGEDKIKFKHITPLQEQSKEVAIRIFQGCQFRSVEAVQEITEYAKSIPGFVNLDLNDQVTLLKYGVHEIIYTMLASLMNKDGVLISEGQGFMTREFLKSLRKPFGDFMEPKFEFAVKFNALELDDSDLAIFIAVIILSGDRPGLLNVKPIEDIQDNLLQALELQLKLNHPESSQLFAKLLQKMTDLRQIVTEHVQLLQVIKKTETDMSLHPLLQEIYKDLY
Aryl hydrocarbon receptor (Homo sapiens), sequence (P35869 whole entry, looked up): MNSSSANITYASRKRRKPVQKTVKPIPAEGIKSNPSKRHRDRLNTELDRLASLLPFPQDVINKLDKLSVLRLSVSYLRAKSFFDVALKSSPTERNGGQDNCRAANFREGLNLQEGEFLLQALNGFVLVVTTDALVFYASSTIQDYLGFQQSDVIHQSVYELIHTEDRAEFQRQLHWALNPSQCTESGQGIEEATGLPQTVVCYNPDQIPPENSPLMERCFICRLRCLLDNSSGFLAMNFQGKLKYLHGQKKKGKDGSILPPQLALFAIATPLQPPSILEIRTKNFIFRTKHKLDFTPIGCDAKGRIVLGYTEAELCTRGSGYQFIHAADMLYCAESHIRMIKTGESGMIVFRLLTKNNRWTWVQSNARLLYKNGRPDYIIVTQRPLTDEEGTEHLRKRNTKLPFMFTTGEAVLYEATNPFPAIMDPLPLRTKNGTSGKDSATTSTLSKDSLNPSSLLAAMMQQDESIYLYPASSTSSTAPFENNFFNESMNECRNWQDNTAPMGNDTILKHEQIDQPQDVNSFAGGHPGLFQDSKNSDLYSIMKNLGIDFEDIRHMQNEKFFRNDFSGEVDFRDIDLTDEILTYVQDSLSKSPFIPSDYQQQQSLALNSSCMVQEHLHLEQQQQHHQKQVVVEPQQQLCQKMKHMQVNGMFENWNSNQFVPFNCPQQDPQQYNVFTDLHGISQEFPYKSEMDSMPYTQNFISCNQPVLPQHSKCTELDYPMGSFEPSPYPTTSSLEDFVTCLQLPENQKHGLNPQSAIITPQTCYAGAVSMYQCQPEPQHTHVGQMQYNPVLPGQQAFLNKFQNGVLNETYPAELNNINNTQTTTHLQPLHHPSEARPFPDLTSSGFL

CCC(=O)/C=C/c1ccc(OC)cc1
inactive: [1] | [2] | [3] | [4] | [5] | [6] | [7] | [8] | [9] | [10] | [11] | [12] | [13] | [14] | [15] | [16] | [17]

COc1nc(C)nc(N)n1
inactive: [1] | [2] | [3] | [4] | [5] | [6] | [7] | [8] | [9] | [10] | [11] | [12] | [13] | [18] | [15] | [19] | [20] | [17]

C=C(C)C(=O)OCCCCCCCCCCCCCCCCCC
inactive: [1] | [2] | [3] | [4] | [5] | [6] | [7] | [8] | [9] | [10] | [11] | [12] | [13] | [18] | [15] | [19] | [20] | [17]

c1ccc2cnncc2c1
inactive: [1] | [2] | [3] | [4] | [5] | [6] | [7] | [8] | [9] | [10] | [11] | [12] | [13] | [18] | [15] | [19]

CCCCOCC(C)OCC(C)O (stereo not drawn)
inactive: [1] | [2] | [3] | [4] | [5] | [6] | [7] | [8] | [9] | [10] | [11] | [12] | [18] | [14] | [15] | [16] | [19] | [17]

CC(C)(O)c1ccccc1
inactive: [1] | [2] | [3] | [4] | [5] | [6] | [7] | [8] | [9] | [10] | [11] | [12] | [13] | [18] | [15] | [19] | [20] | [17]

NCCN1CCNC1=O
inactive: [1] | [2] | [3] | [4] | [5] | [6] | [7] | [8] | [9] | [10] | [11] | [12] | [18] | [15] | [19] | [20] | [17]

O=C(O)c1cccc(C(=O)O)n1
inactive: [1] | [2] | [3] | [4] | [5] | [6] | [8] | [9] | [10] | [11] | [12] | [13] | [18] | [14] | [16] | [20]

CCCCN(CCO)CCO
inactive: [1] | [2] | [3] | [4] | [5] | [6] | [7] | [8] | [9] | [10] | [11] | [13] | [19] | [20] | [17]

COC(=O)c1ccc(C(=O)OC)c(C(=O)OC)c1
inactive: [1] | [2] | [3] | [4] | [5] | [6] | [8] | [9] | [10] | [11] | [12] | [13] | [18] | [19]

Cc1cc(C)c(NC(=O)CN(CC(=O)O)CC(=O)O)c(C)c1Br
inactive: [1] | [2] | [3] | [4] | [5] | [6] | [8] | [9] | [10] | [11] | [13] | [15] | [19] | [20]

CCOC(=O)Cn1c(=O)sc2cccc(Cl)c21
active: [2] 30.6 µM
inactive: [1] | [3] | [4] | [5] | [6] | [8] | [9] | [10] | [12] | [13] | [18] | [14] | [15] | [16] | [19] | [17]

CCC(C(=O)NC(N)=O)c1ccccc1 (stereo not drawn)
inactive: [1] | [2] | [3] | [4] | [5] | [6] | [9] | [10] | [11] | [12] | [13] | [14] | [15] | [16] | [19]

COC(=O)CCCC(=O)O
inactive: [1] | [2] | [3] | [4] | [5] | [6] | [8] | [9] | [10] | [11] | [12] | [13] | [18] | [15] | [19] | [20]

CC(C)c1cccc(C(C)C)c1N
inactive: [1] | [2] | [3] | [4] | [5] | [6] | [8] | [9] | [10] | [11] | [12] | [13] | [18] | [15] | [19] | [20] | [17]

CN1[C@@H]2CC[C@H]1CC(NC(=O)n1c(=O)[nH]c3ccccc31)C2 (stereo partly drawn)
inactive: [1] | [2] | [3] | [4] | [5] | [6] | [8] | [9] | [10] | [11] | [12] | [13] | [18] | [15] | [16] | [19] | [17]
